This is an account of results in PubChem BioAssay (Tox21).

Records with an inconclusive call do not appear. Activity calls are given as the source filed them. Unless noted, calls come from the whole dose curve; as a rule, active = well fitted curve in the direction sought with a large enough effect in the repeat runs; inconclusive = weak or mixed curves; inactive = no such curve, though single readings can be large; an effect the other way counts as inactive or inconclusive.

Experiment [1] can be described thus: qHTS assay to identify small molecule agonists of the estrogen receptor alpha (ER-alpha) signaling pathway in the presence of an antagonist - cell viability counter screen (AID 1259386).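 Note: cells exposed to compounds for 22 h at 37 °C before the viability read; nearly all actives have a fitted effect of over 30% in size.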 Note: potency is the fitted concentration of half-maximal effect. In a few lines:
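Using estrogen-depleted VM7Luc4E2 cells, the 15-concentration compound series was applied together with 10.0nM ICI-182,780 and incubated 22hr at 37C/5% CO2. Cell viability was then scored by CellTiter-Fluor.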

The target in experiment [2] is Progesterone receptor (Homo sapiens) (UniProt P06401). Description: qHTS assay to identify small molecule agonists of the progesterone receptor (PR) signaling pathway (AID 1346784; calls by dose curve; note: nearly all actives have a fitted effect of over 30% in size; note: potency is the fitted concentration of half-maximal effect). In a few lines: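 Using charcoal-stripped serum (2%) to limit endogenous steroids, PR-UAS-bla HEK 293T cells received compounds for 16 hr at 37C after 6 hr plating; beta-lactamase FRET fluorescence was recorded following 2 hr substrate loading at room temperature.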

Experiment [3] has the same target. Description: qHTS assay to identify small molecule antagonists of the progesterone receptor (PR) signaling pathway (AID 1346795; active = well fitted inhibition curve with a large enough effect in the signal ratio in the repeat runs, not every such curve was filed as active; the % refers to the signal ratio; note: potency is the fitted concentration of half-maximal effect). In short, it runs like this: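 Inhibition of R5020-induced (1 nM final) beta-lactamase reporter signal in PR-UAS-bla HEK293T cells was scored by FRET fluorescence after overnight (16 hr) compound treatment.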
Experiment [4] in a line: qHTS assay to identify small molecule antagonists of the progesterone receptor (PR) signaling pathway - cell viability counter screen (AID 1346798). Note: nearly all actives have a fitted effect of over 50% in size. Note: potency is the fitted concentration of half-maximal effect. In a few lines: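 ATP content as viability readout: CellTiter-Glo luminescence, 30 min room temperature, in PR-UAS-bla HEK293T cells after 16 hr compound/R5020 treatment at 37C and 5% CO2.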
Experiment [5] is described as follows: qHTS assay to identify small molecule antagonists of the TGF-beta/Smad signaling pathway - cell viability counter screen (AID 1346824). Note: nearly all actives have a fitted effect of over 50% in size. Note: potency is the fitted concentration of half-maximal effect. In a few lines: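 Cytotoxicity counter-screen run in the same wells as the beta-lactamase Smad reporter read: CellTiter-Glo luminescence after 30 min at room temperature. HEK 293T SBE-bla cells had 5 hr compound exposure at 37 C with TGF-beta1 (0.25 ng/mL stock).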

A short description of experiment [6]: qHTS assay to identify small molecule agonists of the TGF-beta/Smad signaling pathway - cell viability counter screen (AID 1346829). Note: top concentration of the series differs between compounds; nearly all actives have a fitted effect of over 45% in size. In a few lines: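 Same-well cytotoxicity: CellTiter-Glo added after the 2 hr room-temperature beta-lactamase substrate step, luminescence measured 30 min later; cells had 5 hr of compound at 37 C.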
Experiment [7] is described as follows: qHTS assay to identify small molecule agonists of the TGF-beta/Smad signaling pathway (AID 1346859; active = well fitted activation curve with a large enough effect in the signal ratio in the repeat runs, not every such curve was filed as active; the % refers to the signal ratio; note: series mostly up to about 77 µM). In short, it runs like this:
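Stable Smad binding element-beta-lactamase HEK 293T cells; 5 hr compound exposure at 37 C under 5% CO2; 2 hr room-temperature substrate step; fluorescence excited at 405 nm, collected at 460 nm and 530 nm.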

Experiment [8] addresses Thyrotropin-releasing hormone receptor (Homo sapiens) (UniProt P34981). Put plainly: qHTS assay to identify small molecule antagonists of the thyrotropin-releasing hormone receptor (TRHR) signaling pathway (AID 1346877; active = well fitted inhibition curve with a large enough effect in the repeat runs, not every such curve was filed as active; note: potency is the fitted concentration of half-maximal effect). In a few lines: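 Calcium signal in dye-loaded TRHR/HEK293 cells; compounds added 5 min before TRH (1 nM final); fluorescence monitored 3 min at 1 s steps.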

Experiment [9] shares this target. Description: qHTS assay to identify small molecule agonists of the thyrotropin-releasing hormone receptor (TRHR) signaling pathway (AID 1346891; calls by dose curve;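 note: HEK293 cells expressing TRHR with calcium dye readout; series mostly up to about 58 µM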). In short, it runs like this: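 In 1536-format, 1500 TRHR-Hek293 cells per well grew 18 h, took up calcium dye for 2 h at 37 °C, received compound, and were read kinetically; 15-point titrations, triplicates.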
The nature of experiment [10]: qHTS assay to identify small molecule agonists of the progesterone receptor (PR) signaling pathway - cell viability counter screen (AID 1346799; calls by dose curve; note: nearly all actives have a fitted effect of over 45% in size; note: potency is the fitted concentration of half-maximal effect). In a few lines: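 Cytotoxicity in PR-bla HEK293T cells: 16 h compound, 37C; CellTiter-Glo added post-FRET read; luminescence after 30 min RT.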

Sequence of Thyrotropin-releasing hormone receptor (Homo sapiens) (P34981 whole entry, looked up): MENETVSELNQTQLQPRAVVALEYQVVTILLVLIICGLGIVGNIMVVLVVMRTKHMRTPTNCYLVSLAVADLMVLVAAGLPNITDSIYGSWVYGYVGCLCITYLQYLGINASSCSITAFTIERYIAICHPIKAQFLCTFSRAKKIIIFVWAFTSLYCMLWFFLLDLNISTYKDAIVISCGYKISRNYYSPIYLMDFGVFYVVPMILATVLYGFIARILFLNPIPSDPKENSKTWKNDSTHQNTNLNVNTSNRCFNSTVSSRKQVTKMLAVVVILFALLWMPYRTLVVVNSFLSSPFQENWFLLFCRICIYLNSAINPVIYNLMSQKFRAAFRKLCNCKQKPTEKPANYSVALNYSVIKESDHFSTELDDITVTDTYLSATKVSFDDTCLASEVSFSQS
Sequence of Progesterone receptor (Homo sapiens) (P06401 whole entry, looked up): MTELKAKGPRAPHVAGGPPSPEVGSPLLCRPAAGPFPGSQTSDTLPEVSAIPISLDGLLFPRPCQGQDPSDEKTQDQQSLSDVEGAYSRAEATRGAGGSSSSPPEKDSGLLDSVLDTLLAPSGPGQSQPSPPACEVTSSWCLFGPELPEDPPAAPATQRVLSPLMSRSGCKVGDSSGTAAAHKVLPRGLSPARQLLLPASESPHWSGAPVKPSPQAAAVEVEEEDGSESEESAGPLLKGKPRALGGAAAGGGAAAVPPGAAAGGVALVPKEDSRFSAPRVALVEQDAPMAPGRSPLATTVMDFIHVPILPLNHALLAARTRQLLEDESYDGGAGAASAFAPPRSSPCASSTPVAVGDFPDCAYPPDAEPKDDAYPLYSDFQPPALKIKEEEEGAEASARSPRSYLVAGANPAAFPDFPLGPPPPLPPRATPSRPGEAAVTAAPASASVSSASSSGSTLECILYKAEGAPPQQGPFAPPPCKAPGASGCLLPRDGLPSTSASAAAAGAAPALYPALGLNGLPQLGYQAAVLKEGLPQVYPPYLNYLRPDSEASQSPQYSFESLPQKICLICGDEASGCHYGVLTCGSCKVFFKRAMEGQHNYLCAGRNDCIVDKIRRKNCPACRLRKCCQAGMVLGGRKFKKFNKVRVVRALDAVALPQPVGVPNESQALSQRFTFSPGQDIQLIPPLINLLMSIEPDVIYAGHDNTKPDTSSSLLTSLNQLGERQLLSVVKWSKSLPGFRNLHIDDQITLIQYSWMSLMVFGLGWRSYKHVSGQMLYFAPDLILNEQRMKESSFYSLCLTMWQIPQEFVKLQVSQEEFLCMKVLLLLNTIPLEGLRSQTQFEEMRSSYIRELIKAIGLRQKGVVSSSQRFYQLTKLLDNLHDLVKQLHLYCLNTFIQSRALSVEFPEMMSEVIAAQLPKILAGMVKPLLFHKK

Take `Nc1c(Oc2ccccc2)cc(O)c2c1C(=O)c1ccccc1C2=O`: the Potency in [1] was 26.6 µM (active). The Potency result in experiment [2], in experiment [3], in [4], in [5], in experiment [6] and in experiment [8] was “inactive” each time. Moreover, in experiment [9], the Potency result is “inactive”. Besides, in [7], the molecule was classed as inactive.
Take `O=C1C=CC(=O)c2ccccc21`: the Potency in experiment [1] was 30.6 µM (active); in experiment [5], 24.5 µM (active); in experiment [8], 21.3 µM (active). For the same molecule, the Potency entry in [2], in experiment [3], in experiment [4], in [10] and in [9] was “inactive” in each case.
With `COC(=O)N(C(=O)N1COC2(C(=O)OC)Cc3cc(Cl)ccc3C2=N1)c1ccc(OC(F)(F)F)cc1` (stereo not drawn), the Potency entry in experiment [1], in [2], in experiment [4], in [10] and in experiment [5] was “inactive” each time. In addition, in [3], the Potency was 29.8 µM (active). The molecule was called inactive in experiment [7].
With `Cc1ccc(C(=O)Cl)cc1`, the Potency result in experiment [1], in experiment [2], in [3], in experiment [4], in experiment [10] and in [5] was “inactive” each time. Also, the Potency entry in [6] and in [9] was “inactive” throughout. Besides, the call in experiment [7] was inactive.
With `CCOC(=O)c1ccccc1S(=O)(=O)NC(=O)Nc1nc(Cl)cc(OC)n1`, the Potency result in experiment [1], in experiment [2], in experiment [3], in experiment [4], in [5] and in experiment [6] was “inactive” throughout. For the same molecule, in experiment [7], the molecule was called inactive.
As to `CCS(=O)(=O)c1cccnc1S(=O)(=O)NC(=O)Nc1nc(OC)cc(OC)n1`, the Potency entry in experiment [1], in experiment [2], in experiment [3], in experiment [4], in experiment [10] and in experiment [5] was “inactive” in each case. For the same molecule, the Potency entry in experiment [8] and in [9] was “inactive” each time. In addition, the result in experiment [7] was inactive.
Consider `COS(=O)(=O)c1ccc(C)cc1`, for which the Potency entry in experiment [1], in [2], in experiment [3], in experiment [4], in experiment [5] and in experiment [6] was “inactive” in each case. Besides, the Potency entry in experiment [8] and in experiment [9] was “inactive” in each case. For the same molecule, the call in [7] was inactive.
In the case of `c1ccc2c(c1)[nH]c1cnccc12`, the Potency result in experiment [1], in [2], in experiment [4], in experiment [10], in experiment [5] and in experiment [6] was “inactive” each time. Further, the Potency result in [8] and in [9] was “inactive” throughout. Besides, the Potency in experiment [3] was 27.3 µM (active).
As to `Cc1cc(Cl)ccc1O[C@H](C)C(=O)O`, the Potency result in experiment [1], in experiment [2], in [3], in [4], in [5] and in experiment [6] was “inactive” throughout.
On to `FC(F)(F)c1cccc(C2=CCN(CCc3ccc4ccccc4c3)CC2)c1`, for which the Potency result in experiment [1], in experiment [2], in experiment [3], in experiment [4], in experiment [10] and in experiment [5] was “inactive” in each case. In addition, the Potency entry in [6] and in experiment [9] was “inactive” in each case.
As for `CC(=O)c1cc(C(C)(C)C)cc2c1CCC2(C)C`, the Potency entry in [1], in experiment [2], in [3], in experiment [4], in experiment [10] and in [5] was “inactive” in each case. Moreover, the Potency result in experiment [8] and in experiment [9] was “inactive” in each case. For the same molecule, the call in [7] was inactive.
Consider `CCSC(C)CC1CC(=O)C(/C(CC)=N/OC/C=C/Cl)=C(O)C1` (stereo not drawn), for which the Potency entry in [1], in experiment [2], in [3], in experiment [4], in [10] and in experiment [5] was “inactive” each time. Moreover, the Potency entry in [6] and in experiment [9] was “inactive” throughout. Also, in experiment [7], the molecule was called inactive.
In the case of `CN(CCCC(=O)c1cccnc1)N=O`, the Potency result in [1], in experiment [2], in experiment [3], in [4], in experiment [10] and in experiment [5] was “inactive” each time. The Potency result in [6], in [8] and in experiment [9] was “inactive” in each case.
For the molecule `CCN`, the Potency result in [1], in experiment [2], in [3], in experiment [4], in [10] and in experiment [5] was “inactive” throughout. Also, in [9], the Potency result was “inactive”. Also, the result in experiment [7] was inactive.
Turning to `N#C/C=C/C#N`, the Potency entry in [1], in [2], in experiment [4], in experiment [10], in experiment [5] and in experiment [8] was “inactive” in each case. For the same molecule, the Potency entry in experiment [9] is “inactive”. Also, the Potency in experiment [3] was 45.3 µM (active). For the same molecule, the result in [7] was inactive.
Regarding `C[As+](C)(C)CC(=O)[O-]`, the Potency result in [1], in experiment [2], in experiment [3], in [4], in experiment [10] and in experiment [5] was “inactive” each time. Also, the Potency entry in experiment [6], in experiment [8] and in experiment [9] was “inactive” in each case.
For `CN(C)C1CSSSC1`, the Potency result in [1], in experiment [2], in experiment [3], in experiment [4], in experiment [10] and in [6] was “inactive” each time. Besides, the Potency entry in experiment [8] and in [9] was “inactive” each time. Moreover, the call in [7] was inactive.
Consider `Oc1ccc(I)cc1`, for which the Potency result in experiment [1], in experiment [2], in [4], in experiment [5] and in [6] was “inactive” throughout. For the same molecule, the Potency in experiment [3] is 61.1 µM (active). In experiment [7], the result was inactive.
Consider `CNC(C)Cc1ccc2c(c1)OCO2` (stereo not drawn), for which the Potency entry in experiment [1], in experiment [2], in experiment [10], in experiment [5], in experiment [6] and in experiment [8] was “inactive” in each case. Also, the Potency result in [9] was “inactive”. In addition, the figures for the Potency in experiment [3] and in experiment [4] were 75.1 µM (active) and 66.9 µM (active), respectively.
With `CCCCCCCCCCCCCCC(Br)C(=O)O` (stereo not drawn), the Potency result in experiment [1], in [2], in experiment [3], in experiment [4], in experiment [5] and in experiment [6] was “inactive” throughout. Further, the Potency result in experiment [8] and in experiment [9] was “inactive” in each case. Moreover, the result in experiment [7] was inactive.
As for `ClC(Cl)=C(c1ccc(Cl)cc1)c1ccc(Cl)cc1`, the Potency result in experiment [1], in [2], in experiment [4], in experiment [5], in [6] and in experiment [8] was “inactive” each time. Besides, in experiment [9], the Potency result was “inactive”. Besides, the figures for the Potency in [3] and in [10] were 6.26 µM (active) and 61.1 µM (active), respectively.
As for `Clc1ccc(C(c2ccccc2Cl)C(Cl)(Cl)Cl)cc1` (stereo not drawn), the Potency entry in [1], in experiment [2], in experiment [4], in experiment [5], in [6] and in [8] was “inactive” in each case. In addition, the Potency entry in experiment [9] is “inactive”. The Potency in [3] was 4.51 µM (active). Besides, the outcome in [7] was inactive.
With `N#CC(Cl)Cl`, the Potency entry in [1], in experiment [3], in experiment [4], in [10], in [5] and in experiment [6] was “inactive” throughout. The Potency result in [9] is “inactive”. For the same molecule, in experiment [2], the Potency is 5.3 µM (active). The result in experiment [7] was inactive.
Take `CC(C)CCCCCCCOP(=O)(Oc1ccccc1)Oc1ccccc1`: the Potency entry in experiment [1], in experiment [2], in [10], in experiment [5], in [6] and in [9] was “inactive” throughout. Further, in experiment [3], the Potency was 24.5 µM (active). Besides, the call in [7] was inactive.
Take `CCOC(=O)C1(c2ccccc2)CCN(CCC(C#N)(c2ccccc2)c2ccccc2)CC1`: the Potency entry in experiment [1], in experiment [2], in [4], in experiment [10], in [5] and in experiment [6] was “inactive” throughout. Besides, the Potency entry in [8] and in experiment [9] was “inactive” in each case.
Regarding `COCC(=O)N(c1c(C)cccc1C)[C@H](C)C(=O)OC`, the Potency entry in experiment [1], in [2], in experiment [3], in experiment [4], in [6] and in experiment [8] was “inactive” each time. In [9], the Potency entry was “inactive”. Further, in experiment [7], the outcome was inactive.
For `COc1ccc(/C(=C/C(=O)N2CCOCC2)c2ccc(Cl)cc2)cc1OC`, the Potency entry in experiment [1], in experiment [2], in [4], in experiment [10], in experiment [5] and in experiment [6] was “inactive” throughout. In addition, the Potency result in [8] and in experiment [9] was “inactive” in each case. In addition, the molecule was classed as inactive in experiment [7].
